According to PMC5540273 (PLoS ONE, 2017):

Columns and labels:
Settings in all cases: concentration: 1 μM, replicates: in singlicate; n = 1
MAP4K2 = system: MAP4K2
MAP4K3 = system: MAP4K3
MAP4K4 = system: MAP4K4
MAP4K5 = system: MAP4K5
MAPKAPK2 = system: MAPKAPK2
MAPKAPK5 = system: MAPKAPK5
MARK1 = system: MARK1
MARK2 = system: MARK2
MARK3 = system: MARK3
MARK4 = system: MARK4
MAST1 = system: MAST1
MEK1 = system: T1, MEK1
T1 construct: gene MAP2K1

MEK2 = system: T2, MEK2
T2 construct: gene MAP2K2

MEK3 = system: T3, MEK3
T3 construct: gene MAP2K3

MEK4 = system: T4, MEK4
T4 construct: gene MAP2K4

MEK5 = system: T5, MEK5
T5 construct: gene MAP2K5

MEK6 = system: T6, MEK6
T6 construct: gene MAP2K6

MELK = system: MELK
MERTK = system: MERTK
MET = system: MET
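Note: KINOMEscan kinase panel screen.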

Row | SMILES | %Inh (MAP4K2) | %Inh (MAP4K3) | %Inh (MAP4K4) | %Inh (MAP4K5) | %Inh (MAPKAPK2) | %Inh (MAPKAPK5) | %Inh (MARK1) | %Inh (MARK2) | %Inh (MARK3) | %Inh (MARK4) | %Inh (MAST1) | %Inh (MEK1) | %Inh (MEK2) | %Inh (MEK3) | %Inh (MEK4) | %Inh (MEK5) | %Inh (MEK6) | %Inh (MELK) | %Inh (MERTK) | %Inh (MET)
1 | CC(=O)c1c(C)c2cnc(Nc3ccn(C)n3)nc2n(C2CCCC2)c1=O | 0% | 24% | 0% | 0% | 0% | 0% | 0% | 0% | 12% | 0% | 0% | 0% | 0% | 13% | 0% | 0% | 4% | 1% | 0% | 0%
2 | CCc1ccc(-c2ccc3c(c2)-c2n[nH]cc2S(=O)(=O)N3C)cc1 | 0% | 15% | 15% | 12% | 0% | 0% | 0% | 0% | 0% | 0% | 0% | 10% | 86% | 13% | 0% | 8% | 0% | 9% | 0% | 0%
3 | CS(=O)(=O)CCNCc1nc(-c2ccc3ncnc(Nc4ccc(OCc5ccccc5)c(Cl)c4)c3c2)cs1.Cl [GW582764] | 0% | 0% | 10% | 8% | 21% | 0% | 0% | 0% | 0% | 0% | 43% | 0% | 0% | 0% | 16% | 84% | 0% | 0% | 9% | 0%
4 | O=C1NC(=O)C(c2ccc(Cl)cc2)=C1Nc1cccc(Cl)c1 [SB-317651] | 6% | 1% | 0% | 0% | 0% | 0% | 0% | 13% | 6% | 0% | 23% | 0% | 13% | 27% | 0% | 4% | 3% | 16% | 2% | 0%
5 | CN1c2ccc(-c3ccc(C(N)=O)cc3)cc2-c2[nH]ncc2S1(=O)=O | 1% | 6% | 29% | 23% | 0% | 0% | 14% | 0% | 0% | 27% | 0% | 41% | 17% | 16% | 0% | 24% | 0% | 10% | 46% | 14%
6 | COc1ccc(CSc2nnc(-c3ccc4c(c3)CCO4)o2)cc1 | 0% | 0% | 0% | 0% | 0% | 0% | 0% | 21% | 0% | 0% | 7% | 0% | 0% | 0% | 0% | 1% | 0% | 0% | 0% | 0%
7 | Cc1cnc(N)c(/C=C/c2cncc(C(=O)NCCc3ccc(Cl)cc3Cl)c2)c1.Cl [GSK190937] | 4% | 0% | 17% | 18% | – | – | 0% | 6% | 0% | 0% | 5% | 0% | 0% | 0% | 34% | 41% | 0% | 2% | 29% | 0%
8 | COc1cccc(CNC(=O)NC2CCN(c3ccnc(Nc4ccc(F)cc4)n3)C2)c1 (stereo not drawn) [GSK1379723] | 0% | 8% | 2% | 1% | 16% | 0% | 0% | 0% | 0% | 0% | 6% | 10% | 0% | 0% | 36% | 53% | 0% | 0% | 26% | 0%
9 | Cn1cncc1-c1cc2c(Nc3ccc(OCc4ccccc4)cc3)ncnc2cn1 [GW281179] | 0% | 0% | 1% | 0% | 24% | 0% | 0% | 0% | 0% | 11% | 0% | 11% | 5% | 0% | 24% | 99.2% | 0% | 0% | 0% | 0%
10 | NS(=O)(=O)c1cccc(N/C=C2\C(=O)Nc3ccc(S(=O)(=O)Cc4c(Cl)cccc4Cl)cc32)c1 [GSK398099] | 0% | 19% | 28% | 0% | 20% | 0% | 0% | 0% | 0% | 0% | 0% | 0% | 0% | 1% | 23% | 14% | 0% | 0% | 0% | 23%
